Active and inactive are the calls of the source. Unless noted, the rule behind the calls is not given here.
Experiments:
[1] = A549 cell viability effects, profiling panel, calcein-AM fluorescence, 48 h, basal (AID 1162); conditions: higher = more signal; note: test concentration not given here
[2] = adipocyte viability effects, profiling panel, cell-based, 3T3-L1 adipocytes, calcein-AM fluorescence, 48 h, basal (AID 1163); conditions: 3T3-L1 adipocytes viability, higher = more signal; note: test concentration not given here
[3] = HepG2 cell viability effects, profiling panel, calcein-AM fluorescence, 48 h, basal (AID 1164); conditions: higher = more signal; note: test concentration not given here
[4] = MM1S cell viability effects, profiling panel, calcein-AM fluorescence, 48 h, basal (AID 1165); conditions: higher = more signal;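 note: viability of MM1S multiple myeloma cells under basal unstimulated conditions; test concentration not given here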
[5] = basal RPMI8226 viability, no added stimulus, profiling panel, cell-based, calcein-AM fluorescence, 48 h, PK04 Diversity Set (AID 1166); conditions: RPMI8226 myeloma viability, higher = more signal;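 note: cells grown under basal conditions without added stimulus; test concentration not given here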
[6] = basal HepG2 mitochondrial membrane potential changes, profiling panel, cell-based, JC-1 fluorescence, 24 h, 100 nL compound (AID 1167); conditions: higher = more signal; note: test concentration not given here
[7] = basal 3T3-L1 adipocyte mitochondrial potential changes, profiling panel, cell-based, JC-1 fluorescence, 3T3-L1 adipocytes, 24 h, 100 nL compound (AID 1168); conditions: JC-1 mitochondrial fluorescence, higher = more signal, called active from +8 up or from −8 down; note: test concentration not given here
[8] = basal RPMI8226 mitochondrial membrane potential changes, profiling panel, cell-based, JC-1 fluorescence, 24 h, 100 nL compound (AID 1169); conditions: RPMI8226 myeloma, JC-1 mitochondrial potential fluorescence, higher = more signal; note: test concentration not given here
[9] = basal MM1S mitochondrial membrane potential changes, profiling panel, cell-based, JC-1 fluorescence, 24 h, 100 nL compound (AID 1170); conditions: higher = more signal; note: test concentration not given here
[10] = A549 lung cancer cell viability effects, profiling panel, resazurin fluorescence, 24 h, PK04 Diversity Set (AID 1171); conditions: higher = more signal, called active from +8 up or from −8 down; note: test concentration not given here
[11] = HepG2 liver cancer cell viability effects, profiling panel, resazurin fluorescence, 24 h, PK04 Diversity Set (AID 1172); conditions: higher = more signal; note: test concentration not given here
[12] = basal S. cerevisiae growth modulation, no modifier, primary screen, OD600, strain BY4716, 24 h, basal condition (AID 1173); conditions: OD600, 24 h, higher = more signal, called active from +8 up or from −8 down
[13] = MM1S myeloma cell viability, profiling panel, resazurin fluorescence, basal, 24 h, PK04 Diversity Set (AID 1174); conditions: higher = more signal, called active from +8 up or from −8 down;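 note: MM1S multiple myeloma cell line; test concentration not given here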
[14] = molecular target: Dihydroorotate dehydrogenase (quinone), mitochondrial (Plasmodium falciparum (isolate 3D7)) (UniProt Q08210); test: PfDHODH enzyme inhibitors, primary screen, biochemical, C-terminal His tag, absorbance 600 nm (AID 1175); conditions: DCIP absorbance 600 nm, higher = more signal, called active from +8 up or from −8 down;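 note: recombinant parasite enzyme with a five histidine tag at its C terminus; test concentration not given here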
[15] = P. aeruginosa biofilm formation inhibitors, primary screen, strain PAO1, LB-PBS medium, absorbance 600 nm (AID 1176); note: test concentration not given here; conditions: P. aeruginosa PAO1 growth/biofilm, A600, 12 h; higher = more signal
[16] = S. cerevisiae RM11-1a growth modifiers, primary screen, strain RM11-1a, OD600, basal, 24 h (AID 1177); conditions: OD600, 24 h, higher = more signal, called active from +8 up or from −8 down;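 note: cultures grown under basal conditions with no added stressor; test concentration not given here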
[17] = E. coli acrAB mutant growth effects, primary screen, E. coli filamentation inducers, strain DRC39, OD650, 24 h (AID 1178); conditions: higher = more signal, called active from +8 up or from −8 down;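 note: growth measured as culture turbidity by optical density at 650 nm; test concentration not given here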
[18] = E. coli acrAB mutant growth effects, primary screen, E. coli filamentation inducers, strain DRC39, OD650, 48 h (AID 1179);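 note: screen aims at cell division blockers that make cells filament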; conditions: E. coli DRC39 delta-acrAB growth, higher = more signal, called active from +8 up or from −8 down
[19] = RPMI8226 myeloma cell viability, profiling panel, resazurin fluorescence, basal, 24 h, PK04 Diversity Set (AID 1180); conditions: higher = more signal;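 note: RPMI8826 multiple myeloma cell line at 5000 cells per well; test concentration not given here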
[20] = molecular target: E3 ubiquitin-protein ligase XIAP (Homo sapiens) (UniProt P98170); test: XIAP binders, primary screen, biophysical, small-molecule microarray, fluorescence 635 nm (AID 1181); conditions: small-molecule microarray binding, higher = more signal;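 note: score merges 667 nm emission and signal to noise over triplicate slides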
E3 ubiquitin-protein ligase XIAP (Homo sapiens), sequence (P98170 whole entry, looked up): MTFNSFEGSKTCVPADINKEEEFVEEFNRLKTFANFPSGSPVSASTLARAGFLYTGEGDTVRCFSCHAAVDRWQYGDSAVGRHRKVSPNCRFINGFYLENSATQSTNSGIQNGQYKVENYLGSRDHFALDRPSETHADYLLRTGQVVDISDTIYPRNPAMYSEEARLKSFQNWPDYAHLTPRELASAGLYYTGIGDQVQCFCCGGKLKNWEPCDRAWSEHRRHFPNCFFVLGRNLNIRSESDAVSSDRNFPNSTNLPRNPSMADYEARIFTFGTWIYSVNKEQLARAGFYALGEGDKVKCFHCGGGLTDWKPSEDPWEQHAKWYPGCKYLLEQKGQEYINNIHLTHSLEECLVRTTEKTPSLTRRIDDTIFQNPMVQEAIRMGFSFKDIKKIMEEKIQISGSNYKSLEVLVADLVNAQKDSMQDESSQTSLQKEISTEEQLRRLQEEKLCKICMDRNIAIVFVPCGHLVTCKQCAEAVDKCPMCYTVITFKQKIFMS

Dihydroorotate dehydrogenase (quinone), mitochondrial (Plasmodium falciparum (isolate 3D7)), sequence (Q08210 whole entry, looked up): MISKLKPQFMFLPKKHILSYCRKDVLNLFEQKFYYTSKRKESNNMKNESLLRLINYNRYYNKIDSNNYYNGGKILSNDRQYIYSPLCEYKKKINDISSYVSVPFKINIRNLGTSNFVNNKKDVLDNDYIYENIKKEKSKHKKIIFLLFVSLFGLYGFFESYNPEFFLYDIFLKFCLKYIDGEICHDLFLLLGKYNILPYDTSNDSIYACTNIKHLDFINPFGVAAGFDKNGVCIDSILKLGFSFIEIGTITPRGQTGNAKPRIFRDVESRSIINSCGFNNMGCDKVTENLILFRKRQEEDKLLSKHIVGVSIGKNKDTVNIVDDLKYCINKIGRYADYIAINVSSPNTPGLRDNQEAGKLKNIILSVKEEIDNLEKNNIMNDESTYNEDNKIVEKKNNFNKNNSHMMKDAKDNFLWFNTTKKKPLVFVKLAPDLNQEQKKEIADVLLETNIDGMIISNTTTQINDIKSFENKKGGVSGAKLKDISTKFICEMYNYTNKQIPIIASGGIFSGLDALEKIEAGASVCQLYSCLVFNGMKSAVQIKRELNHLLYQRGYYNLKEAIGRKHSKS

Compound | z-score [1] | z-score [2] | z-score [3] | z-score [4] | z-score [5] | z-score [6] | z-score [7] | z-score [8] | z-score [9] | z-score [10] | z-score [11] | z-score [12] | z-score [13] | composite z-score [14] | z-score [15] | z-score [16] | z-score [17] | z-score [18] | z-score [19] | composite z-score [20]
COc1ccc(C#Cc2ccc3c(c2)[C@]2(C(=O)N3)[C@H](c3ccc(OCCO)cc3)N3[C@H](c4ccccc4)[C@H](c4ccccc4)OC(=O)[C@H]3[C@@H]2C(=O)N2CCN(c3ncccn3)CC2)cc1 | -0.446 | 1.15 | -0.646 | 0.496 | -0.106 | -0.851 | 4.27 (inactive) | -0.507 | -0.816 | 1.32 (inactive) | 1.45 | 1.56 (inactive) | 1.48 (inactive) | -1.7 (inactive) | 1.66 (inactive) | 1.92 (inactive) | 0.101 (inactive) | -0.344 (inactive) | 1.61 | 0.16
O=C1O[C@H](c2ccccc2)[C@H](c2ccccc2)N2[C@H]1[C@@H](C(=O)N1CCCCCCC1)[C@]1(C(=O)Nc3ccccc31)[C@H]2c1ccc(O)cc1 | 0.416 | 0.759 | 0.757 | -1.81 | -2.71 | -1.65 | 0.123 (inactive) | -0.536 | 0.385 | -1.52 (inactive) | -0.642 | -0.147 (inactive) | -2.64 (inactive) | 0.64 (inactive) | 0.995 (inactive) | 0.767 (inactive) | -0.328 (inactive) | -0.128 (inactive) | -2.73 | 2.57
C=CCOC(=O)[C@@H]1[C@H]2C(=O)O[C@H](c3ccccc3)[C@H](c3ccccc3)N2[C@H](c2ccc(OCCOC(=O)[C@@H]3C[C@@H]4C(=O)N[C@@H](CCCCNC(C)=O)C(=O)N4[C@@H]3c3ccc(O)cc3)cc2)[C@@]12C(=O)Nc1ccc(I)cc12 | 0.32 | -0.571 | -0.179 | -0.154 | 0.165 | -0.396 | 1.21 (inactive) | -0.482 | -1.14 | 0.873 (inactive) | 0.971 | 1.8 (inactive) | 0.668 (inactive) | -1.19 (inactive) | 0.42 (inactive) | 1.67 (inactive) | 0.514 (inactive) | 0.099 (inactive) | 0.616 | 0.158
CC(C)NC(=O)[C@@]1(Cc2ccccc2I)c2ccccc2C(=O)N(Cc2ccccc2C(F)(F)F)[C@H]1c1ccc(CO)cc1 | 0.325 | 1.77 | 0.289 | -1.43 | -1.66 | 0.347 | 0.536 (inactive) | -0.476 | 0.749 | 0.444 (inactive) | 0.406 | 0.835 (inactive) | 1.09 (inactive) | -0.327 (inactive) | 0.82 (inactive) | -0.272 (inactive) | 0.52 (inactive) | -0.319 (inactive) | 0.508 | -0.206
CC1C=C(CCCO)C=C(C(=O)OCCS(C)(=O)=O)C(C(=O)OCCS(C)(=O)=O)=CN1Cc1cccc(OC(F)(F)F)c1 (stereo not given) | 0.114 | 0.606 | 1.23 | -0.289 | -0.226 | 1.27 | -0.63 (inactive) | 0.186 | -0.0273 | -0.0746 (inactive) | -0.096 | -3.46 (inactive) | -0.0212 (inactive) | -2.15 (inactive) | 0.944 (inactive) | 0.309 (inactive) | 0.736 (inactive) | 0.503 (inactive) | 0.0364 | -0.0659
CO[C@H]1O[C@H](CO)[C@@H](OC(=O)Nc2ccc(C(F)(F)F)cc2)[C@H](OC(=O)Nc2ccccc2)[C@H]1OC(=O)Nc1ccccc1 | -3.56 | 1.96 | -5.2 | -3.39 | -4.45 | -1.93 | 0.575 (inactive) | -1.27 | -1.45 | -6.31 (inactive) | -5.15 | 0.0673 (inactive) | -6.47 (inactive) | 0.0214 (inactive) | -0.276 (inactive) | 2.72 (inactive) | 0.201 (inactive) | -1.17 (inactive) | -6.11 | 0.166
C=C[C@@H](O)[C@H]1CC(c2ccccc2)=NO1 | 0.721 | -3.92 | -0.34 | 0.626 | 0.353 | 0.0313 | -0.809 (inactive) | 0.434 | -0.819 | 0.558 (inactive) | 0.0502 | -2.38 (inactive) | 0.325 (inactive) | -0.344 (inactive) | -0.496 (inactive) | -0.2 (inactive) | -0.105 (inactive) | 0.194 (inactive) | 1.08 | -0.0473
C=C(COC)C(=O)CC[C@H](OC(=O)c1ccccc1-c1ccccc1C(=O)O)c1ccc(OCCO)cc1 | -0.127 | 1.06 | -0.626 | -1.85 | -0.385 | -0.271 | -0.328 (inactive) | -0.463 | 0.463 | -0.276 (inactive) | -0.381 | 0.142 (inactive) | -0.288 (inactive) | -0.575 (inactive) | 1.3 (inactive) | -0.386 (inactive) | -0.752 (inactive) | -0.561 (inactive) | -0.7 | 0.0223
CCOC(=O)C[C@H]1[C@H](OC(=O)Cc2ccc3c(c2)OCO3)[C@@H](NC(=O)c2ccccc2)c2cc(OCCCO)ccc2N1C(=O)c1ccc2ccccc2n1 | 1.86 | 1.08 | 1.8 | -0.198 | -0.243 | 1.12 | 0.607 (inactive) | -0.156 | -0.178 | -1.38 (inactive) | -0.287 | -1.02 (inactive) | 0.426 (inactive) | -1.03 (inactive) | -0.0057 (inactive) | -1.68 (inactive) | 0.907 (inactive) | 0.88 (inactive) | 0.121 | -0.138

From PubChem BioAssay
